Inconclusive results are not listed. Calls of active or inactive are those of the source. Unless noted, the call rests on the fitted dose curve.
Tests used:
[1] = Cell Viability - BJ (AID 421); details: BJ fibroblast viability, qHTS;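 further: potency means the concentration at half of the fitted maximal effect; cells exposed to compound for 40 hours at 37 °C before readout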
Outline: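 Cytotoxicity in human BJ foreskin fibroblasts is scored as loss of cellular ATP after a 40-hour exposure, measured by luciferase luminescence. Controls are DMSO and 100 uM tamoxifen.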

[2] = Cell Viability - Jurkat (AID 426;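 active means dose-dependent loss of cell ATP signal giving a full or clear fitted curve, ranked by lower potency value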; further: potency means the concentration at half of the fitted maximal effect); details: qHTS
Outline: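 Jurkat (clone E6-1, human T-cell leukemia) cells, 5000/well in complete medium, were exposed to compound for 40 hr at 37 °C. Viability was read as intracellular ATP by CellTiter-Glo luminescence; AC50 came from Hill fits of concentration-response data.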

[3] = Cell Viability - Hek293 (AID 427;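 active means compounds whose dose-response curve shows a full or clear partial loss of cell viability, called from curve shape rather than a numeric limit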;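 further: potency means the concentration at half of the fitted maximal effect; cells exposed to compound for 40 hours at 37 °C before reading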); details: qHTS
Outline: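 qHTS, human embryonic kidney (adenovirus-transformed) cells; 40 hr cpd, 37 °C; CellTiter-Glo ATP luminescence. Norm: DMSO = 0, 100 uM tamoxifen = 100% inhibition. Hill-fit AC50.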

[4] = Cell Viability - HepG2 (AID 433); details: qHTS;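 further: potency means the concentration at half of the fitted maximal effect; potency for ATP loss meaning cytotoxicity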
Outline: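 Read-out is luciferase-based quantitation of cellular ATP as a measure of viable HepG2 cells after 40 h treatment at 37 °C. Signal decrease is scaled between DMSO-only and 100 uM tamoxifen controls, with AC50 fitted by the Hill equation.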

[5] = Cell Viability - MRC5 (AID 434); details: MRC5 lung fibroblast viability, qHTS;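 further: potency means the concentration at half of the fitted maximal effect; potency reflects cytotoxicity seen as loss of intracellular ATP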
Outline: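 qHTS cytotoxicity in human lung fibroblast MRC5 cells; 40 hr treatment, 37 °C; cellular ATP by luciferase luminescence; DMSO = 0%, 100 uM tamoxifen = 100% inhibition; Hill-fit AC50.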

[6] = Cell Viability - SK-N-SH (AID 435); details: SK-N-SH neuroblastoma cell viability qHTS;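 further: potency means the concentration at half of the fitted maximal effect; compound exposure lasted 40 h at 37 °C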
Outline: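 Luminescent ATP signal served as the viability read-out after 40 hours of compound treatment of human neuroblastoma SK-N-SH cells. Concentration-response data, scaled between DMSO and 100 uM tamoxifen, gave AC50 values by standard Hill modeling.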

[7] = biological target: Mitogen-activated protein kinase 10 (Mus musculus) (UniProt Q61831); test: JNK3 AlphaScreen Assay (AID 530; active means well fitted curve in either direction with a large enough effect, not every such curve was filed as active;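 further: kinase came from lysate of stimulated human HepG2 cells; signal reports phosphorylation of biotinylated GST-cJun 1-79 at Ser73 with 10 µM ATP; on the % scale 0 is the no-effect control and ±100 the full control effect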); details: JNK3 lysate, c-Jun phosphorylation; series mostly up to 57.1 µM
Outline: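 Room-temperature AlphaScreen kinase assay; pre-activated HepG2 lysate as JNK3 source, biotin-GST-cJun(1-79) substrate, 10 uM ATP, compound 15 min preincubation.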

[8] = Cell Viability - N2a (AID 540; active means well fitted curve in the direction sought with a large enough effect; an effect the other way counts as inactive or inconclusive;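 further: plate controls were DMSO alone for no effect and tamoxifen control for full effect; nearly all actives have a fitted effect of over 45% in size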); details: N2a mouse neuroblastoma cell viability; activity change, negative = cytotoxicity: at 92.2 µM (top of the series)
Outline: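 Mouse neuroblastoma N2a cells (1500/well) were preincubated 5 hr at 37 °C, then exposed to compounds for 40 hr at 37 °C in complete medium. Viability was read as intracellular ATP by CellTiter-Glo luminescence; AC50 from Hill fits.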

[9] = Cell Viability - NIH 3T3 (AID 541; active means well fitted curve in the direction sought with a large enough effect; an effect the other way counts as inactive or inconclusive; further: nearly all actives have a fitted effect of over 25% in size; further: potency means the concentration at half of the fitted maximal effect;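 on activity change, negative = cytotoxicity: plate controls were DMSO alone for no effect and tamoxifen positive control for full effect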); details: NIH 3T3 cell viability, qHTS; activity change, negative = cytotoxicity: at 92.2 µM (top of the series)
Outline: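 NIH 3T3 mouse embryo fibroblasts (1000 cells/well) were plated in complete medium and treated with compound for 40 hr at 37 °C. Viability was read as intracellular ATP by CellTiter-Glo luminescence; AC50 values came from Hill-equation fits of concentration-response data.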

[10] = Cell Viability - HUV-EC-C (AID 542; active means well fitted curve in the direction sought with a large enough effect; an effect the other way counts as inactive or inconclusive; further: on the % scale 0 is the no-effect control and ±100 the full control effect; nearly all actives have a fitted effect of over 35% in size); details: HUV-EC-C endothelial cell viability, qHTS; series mostly up to 92.2 µM
Outline: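 HUV-EC-C normal human vascular endothelial cells, 1000 cells/well, pre-incubated 5 hr at 37 °C, then exposed to compounds for 40 hr at 37 °C in complete medium. Viability measured as intracellular ATP by CellTiter-Glo luminescence; AC50 from Hill fits.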

C=CC(=O)OCCCC
inactive: Potency [1] > 92 µM | Potency [2] > 92 µM | Potency [3] > 92 µM | Potency [4] > 92 µM | Potency [5] > 92 µM | Potency [6] > 92 µM | outcome [7] | activity change, negative = cytotoxicity [8] 10.3% | Potency [9] | Potency [10]

c1ccc2n[nH]nc2c1
inactive: Potency [1] > 92 µM | Potency [2] > 92 µM | Potency [3] > 92 µM | Potency [4] > 92 µM | Potency [5] > 92 µM | Potency [6] > 92 µM | outcome [7] | activity change, negative = cytotoxicity [8] -2.18% | Potency [9] | Potency [10]

C=CCn1c(=O)n(CC=C)c(=O)n(CC=C)c1=O
inactive: Potency [1] > 92 µM | Potency [2] > 92 µM | Potency [3] > 92 µM | Potency [4] > 92 µM | Potency [5] > 92 µM | Potency [6] > 92 µM | outcome [7] | activity change, negative = cytotoxicity [8] 0.0467% | Potency [9] | Potency [10]

Cc1cc(C)cc([N+](=O)[O-])c1
inactive: Potency [1] > 92 µM | Potency [2] > 92 µM | Potency [3] > 92 µM | Potency [4] > 92 µM | Potency [5] > 92 µM | Potency [6] > 92 µM | outcome [7] | activity change, negative = cytotoxicity [8] -7.51% | Potency [9] | Potency [10]

N#CCc1ccccc1[N+](=O)[O-]
inactive: Potency [1] > 92 µM | Potency [2] > 92 µM | Potency [3] > 92 µM | Potency [4] > 92 µM | Potency [5] > 92 µM | Potency [6] > 92 µM | outcome [7] | activity change, negative = cytotoxicity [8] -1.71% | Potency [9] | Potency [10]

C1COC1
inactive: Potency [1] > 92 µM | Potency [2] > 92 µM | Potency [3] > 92 µM | Potency [4] > 92 µM | Potency [6] > 92 µM | outcome [7] | activity change, negative = cytotoxicity [8] -2.69% | Potency [9] | Potency [10]

ON=C1CCCCC1
inactive: Potency [1] > 92 µM | Potency [2] > 92 µM | Potency [3] > 92 µM | Potency [4] > 92 µM | Potency [6] > 92 µM | activity change, negative = cytotoxicity [8] 0.317% | Potency [9] | Potency [10]

Cc1ccc(C(C)(C)C)cc1
inactive: Potency [1] > 92 µM | Potency [2] > 92 µM | Potency [3] > 92 µM | Potency [4] > 92 µM | Potency [6] > 92 µM | outcome [7] | activity change, negative = cytotoxicity [8] -7.24% | Potency [9] | Potency [10]

O=C1NC(=O)c2cc([N+](=O)[O-])ccc21
inactive: Potency [1] > 92 µM | Potency [2] > 92 µM | Potency [3] > 92 µM | Potency [4] > 92 µM | Potency [6] > 92 µM | outcome [7] | activity change, negative = cytotoxicity [8] -3.32% | Potency [9] | Potency [10]

COC(=O)CCC(=O)OC
inactive: Potency [1] > 92 µM | Potency [2] > 92 µM | Potency [3] > 92 µM | Potency [4] > 92 µM | Potency [6] > 92 µM | outcome [7] | activity change, negative = cytotoxicity [8] -1.63% | Potency [9] | Potency [10]

COc1ccc(N=[N+]([O-])c2ccc(OC)cc2)cc1
inactive: Potency [1] > 92 µM | Potency [2] > 92 µM | Potency [3] > 92 µM | Potency [4] > 92 µM | Potency [6] > 92 µM | activity change, negative = cytotoxicity [8] -19% | Potency [9] | Potency [10]

CNc1ccc([N+](=O)[O-])cc1
inactive: Potency [1] > 92 µM | Potency [2] > 92 µM | Potency [3] > 92 µM | Potency [4] > 92 µM | Potency [6] > 92 µM | outcome [7] | activity change, negative = cytotoxicity [8] -12.7% | Potency [10]

Cc1c(C(=O)O)cccc1[N+](=O)[O-]
inactive: Potency [1] > 92 µM | Potency [2] > 92 µM | Potency [3] > 92 µM | Potency [4] > 92 µM | Potency [6] > 92 µM | outcome [7] | activity change, negative = cytotoxicity [8] 5.3% | Potency [9] | Potency [10]

CCOCC(=O)O
inactive: Potency [1] > 92 µM | Potency [2] > 92 µM | Potency [3] > 92 µM | Potency [4] > 92 µM | Potency [6] > 92 µM | outcome [7] | activity change, negative = cytotoxicity [8] -1.83% | Potency [9] | Potency [10]

CCN(C(=O)N(CC)c1ccccc1)c1ccccc1
active: Potency [9] 7.94 µM
inactive: Potency [1] > 92 µM | Potency [2] > 92 µM | Potency [3] > 92 µM | Potency [4] > 92 µM | Potency [6] > 92 µM | outcome [7] | activity change, negative = cytotoxicity [8] -13.7% | Potency [10]

CCCCC(CC)CO (centres undefined)
inactive: Potency [1] > 92 µM | Potency [2] > 92 µM | Potency [3] > 92 µM | Potency [4] > 92 µM | Potency [6] > 92 µM | outcome [7] | activity change, negative = cytotoxicity [8] -1.19% | Potency [9] | Potency [10]

CC#N
inactive: Potency [1] > 92 µM | Potency [2] > 92 µM | Potency [3] > 92 µM | Potency [4] > 92 µM | Potency [6] > 92 µM | outcome [7] | activity change, negative = cytotoxicity [8] 0.749% | Potency [9] | Potency [10]

CCN(CC)c1cccc(O)c1
inactive: Potency [1] > 92 µM | Potency [2] > 92 µM | Potency [3] > 92 µM | Potency [4] > 92 µM | Potency [6] > 92 µM | outcome [7] | activity change, negative = cytotoxicity [8] 0.0315% | Potency [9] | Potency [10]

Reference: PubChem BioAssay (NCATS)
